Test [1] in a line: compound effects on lung adenocarcinoma cell viability – A549, calcein-AM fluorescence, 48 h, basal, profiling panel (AID 1162). Note: test concentration not given here. The settings on record: higher = more signal.
A short description of test [2]: compound effects on differentiated 3T3-L1 adipocyte viability – cell-based, 3T3-L1 adipocytes, calcein-AM fluorescence, 48 h, basal, profiling panel (AID 1163). Note: test concentration not given here. Conditions: 3T3-L1 adipocytes viability, higher = more signal.
Test [3] in a line: compound effects on hepatocellular carcinoma cell viability – HepG2, calcein-AM fluorescence, 48 h, basal, profiling panel (AID 1164). Note: test concentration not given here. Conditions: higher = more signal.
A short description of test [4]: compound effects on multiple myeloma cell viability – MM1S, calcein-AM fluorescence, 48 h, basal, profiling panel (AID 1165). Note: test concentration not given here. Conditions: higher = more signal.
The nature of test [5]: calcein-AM signal in unstimulated myeloma cells – cell-based, calcein-AM fluorescence, 48 h, PK04 Diversity Set, profiling panel (AID 1166).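 Note: cells grown under basal conditions without added stimulus; test concentration not given here.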 The settings on record: RPMI8226 myeloma viability, higher = more signal.
Test [6] can be described thus: JC-1 mitochondrial signal, unstimulated HepG2 cells – cell-based, JC-1 fluorescence, 24 h, 100 nL compound, profiling panel (AID 1167). Note: test concentration not given here. Conditions: HepG2 mitochondrial potential, higher = more signal.
Test [7] is described as follows: JC-1 mitochondrial signal, unstimulated adipocytes – cell-based, JC-1 fluorescence, 3T3-L1 adipocytes, 24 h, 100 nL compound, profiling panel (AID 1168). Note: test concentration not given here. Conditions: JC-1 mitochondrial fluorescence, higher = more signal, called active from +8 up or from −8 down.
Test [8] is described as follows: JC-1 mitochondrial signal, unstimulated myeloma cells – cell-based, JC-1 fluorescence, RPMI8226, 24 h, 100 nL compound, profiling panel (AID 1169). Note: test concentration not given here. Conditions: JC-1 mitochondrial potential fluorescence, higher = more signal.
Test [9] can be described thus: JC-1 mitochondrial signal, unstimulated MM1S myeloma – cell-based, JC-1 fluorescence, 24 h, 100 nL compound, profiling panel (AID 1170). Note: test concentration not given here. The settings on record: MM1S mitochondrial potential, higher = more signal.
Test [10] is described as follows: resazurin metabolic signal in A549 cells – cell-based, resazurin fluorescence, 24 h, PK04 Diversity Set, profiling panel (AID 1171). Note: test concentration not given here. The settings on record: A549 viability, higher = more signal, called active from +8 up or from −8 down.
Test [11] can be described thus: resazurin metabolic signal in HepG2 cells – cell-based, resazurin fluorescence, 24 h, PK04 Diversity Set, profiling panel (AID 1172). Note: test concentration not given here. Conditions: HepG2 viability, higher = more signal. (In general: Alamar Blue is a resazurin reagent that responds to reducing activity.)
The nature of test [12]: budding yeast growth changes without added modifier – OD600, strain BY4716, 24 h, basal condition, primary screen (AID 1173). The settings on record: S. cerevisiae BY4716 growth, OD600, 24 h; higher = more signal, called active from +8 up or from −8 down.
Test [13] in a line: viability profiling in MM1S myeloma cells – cell-based, resazurin fluorescence, basal, 24 h, PK04 Diversity Set, profiling panel (AID 1174). Note: test concentration not given here. Conditions: higher = more signal, called active from +8 up or from −8 down.
Test [14] addresses Dihydroorotate dehydrogenase (quinone), mitochondrial (Plasmodium falciparum (isolate 3D7)) (UniProt Q08210). The test can be described thus: inhibition of P. falciparum DHODH – biochemical, C-terminal His tag, absorbance 600 nm, primary screen (AID 1175).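 Note: recombinant parasite enzyme with a five histidine tag at its C terminus; test concentration not given here.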 The settings on record: PfDHODH enzyme, DCIP absorbance 600 nm; higher = more signal, called active from +8 up or from −8 down.

Test [15] in a line: inhibition of PAO1 biofilm formation – strain PAO1, LB-PBS medium, absorbance 600 nm, primary screen (AID 1176). Note: test concentration not given here. The settings on record: P. aeruginosa PAO1 growth/biofilm, A600, 12 h; higher = more signal.
Test [16] in a line: growth modulation of vineyard yeast isolate – strain RM11-1a, OD600, basal, 24 h, primary screen (AID 1177).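 Note: cultures grown under basal conditions with no added stressor; test concentration not given here.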 The settings on record: S. cerevisiae RM11-1a growth, OD600, 24 h; higher = more signal, called active from +8 up or from −8 down.
Test [17] can be described thus: growth of efflux-deficient E. coli DRC39 – strain DRC39, OD650, 24 h, E. coli filamentation inducers, primary screen (AID 1178).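 Note: growth measured as culture turbidity by optical density at 650 nm; test concentration not given here.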 Conditions: E. coli DRC39 acrAB, higher = more signal, called active from +8 up or from −8 down.
A short description of test [18]: growth of efflux-deficient E. coli DRC39 – strain DRC39, OD650, 48 h, E. coli filamentation inducers, primary screen (AID 1179).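 Note: screen aims at cell division blockers that make cells filament.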 Conditions: E. coli DRC39 delta-acrAB growth, higher = more signal, called active from +8 up or from −8 down.
Test [19] in a line: viability profiling in RPMI8226 myeloma cells – cell-based, resazurin fluorescence, basal, 24 h, PK04 Diversity Set, profiling panel (AID 1180).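 Note: RPMI8826 multiple myeloma cell line at 5000 cells per well; test concentration not given here.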 The settings on record: higher = more signal.
The target of test [20] is E3 ubiquitin-protein ligase XIAP (Homo sapiens) (UniProt P98170). Nature of the test: small molecules binding XIAP protein – biophysical, small-molecule microarray, fluorescence 635 nm, primary screen (AID 1181).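 Note: score merges 667 nm emission and signal to noise over triplicate slides.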 Conditions: higher = more signal.

Structures are written as SMILES. The source made the active and inactive calls. Unless noted, the rule behind the calls is not given here.

Chain of Dihydroorotate dehydrogenase (quinone), mitochondrial (Plasmodium falciparum (isolate 3D7)) (Q08210 whole entry, looked up): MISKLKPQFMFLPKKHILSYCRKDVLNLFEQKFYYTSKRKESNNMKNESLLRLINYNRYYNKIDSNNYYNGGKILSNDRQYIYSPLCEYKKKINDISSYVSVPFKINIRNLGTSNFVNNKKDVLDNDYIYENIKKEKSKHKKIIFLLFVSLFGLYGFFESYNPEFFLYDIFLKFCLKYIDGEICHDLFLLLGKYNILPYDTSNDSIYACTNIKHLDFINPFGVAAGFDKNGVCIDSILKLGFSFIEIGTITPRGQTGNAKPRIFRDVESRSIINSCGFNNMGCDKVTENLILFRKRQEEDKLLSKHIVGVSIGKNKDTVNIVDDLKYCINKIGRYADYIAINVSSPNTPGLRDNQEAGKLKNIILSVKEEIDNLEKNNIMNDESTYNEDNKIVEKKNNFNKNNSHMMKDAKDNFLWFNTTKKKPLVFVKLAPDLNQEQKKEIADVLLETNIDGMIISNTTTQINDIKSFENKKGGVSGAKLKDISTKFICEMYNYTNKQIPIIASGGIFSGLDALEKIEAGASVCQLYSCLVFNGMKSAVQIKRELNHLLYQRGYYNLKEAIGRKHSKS
Chain of E3 ubiquitin-protein ligase XIAP (Homo sapiens) (P98170 whole entry, looked up): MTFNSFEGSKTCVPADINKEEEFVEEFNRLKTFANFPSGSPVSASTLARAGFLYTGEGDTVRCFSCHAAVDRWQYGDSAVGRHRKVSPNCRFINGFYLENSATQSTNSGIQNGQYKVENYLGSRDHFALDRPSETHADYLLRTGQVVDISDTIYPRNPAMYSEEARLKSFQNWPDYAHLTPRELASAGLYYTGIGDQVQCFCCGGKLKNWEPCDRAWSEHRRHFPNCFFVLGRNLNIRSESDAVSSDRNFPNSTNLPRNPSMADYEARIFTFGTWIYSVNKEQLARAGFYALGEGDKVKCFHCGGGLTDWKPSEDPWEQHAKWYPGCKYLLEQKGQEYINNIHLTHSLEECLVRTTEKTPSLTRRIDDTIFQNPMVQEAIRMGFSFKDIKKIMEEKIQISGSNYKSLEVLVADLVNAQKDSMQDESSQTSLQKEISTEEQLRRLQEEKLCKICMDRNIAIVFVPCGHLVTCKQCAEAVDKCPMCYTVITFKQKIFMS

For the compound `O=C1O[C@H](c2ccccc2)[C@H](c2ccccc2)N2[C@H]1[C@@H](C(=O)O)[C@]1(C(=O)Nc3ccc(C#CC4(O)CCCCCC4)cc31)[C@H]2c1ccccc1OCCO`, the z-score in test [1] was 0.631; in test [2] it was 0.0596; in test [3], -0.0165; in [4] it was -3.38; in test [5], -4.15; in test [6] it was -2.61. The z-score in test [7] was -0.521 (inactive); in [8], -0.911; in [9], -0.681; in test [10] it was 0.95 (inactive); in test [11], 1.15; in [12], -1.72 (inactive). Further, the z-score in test [13] is -0.65 (inactive); in test [15], -0.645 (inactive); in test [16] it was 3.22 (inactive); in test [17] it was 0.703 (inactive); in test [18], 0.732 (inactive); in [19], 0.305. The results for the composite z-score in [14] and in test [20] were -2.25 (inactive) and -0.0666, respectively.

As to `CC(C)Cc1ccc(CN2CC[C@@H](NC(=O)c3ccccc3)C2)cc1`, the z-score is 0.0665 in [1]; -0.418 in test [2]; -0.179 in test [3]; -3.15 in [4]; -2.77 in test [5]; -0.251 in test [6]. The z-score in test [7] is 0.343 (inactive); in test [8], -0.442; in [9], -1.38; in [10], 0.247 (inactive); in test [11], -0.375; in test [12] it was -7.1 (inactive). The z-score is -0.18 (inactive) in test [13]; -0.0248 (inactive) in test [15]; 2.05 (inactive) in [16]; 0.295 (inactive) in [17]; 0.118 (inactive) in test [18]; -0.193 in [19]. Moreover, the composite z-score in test [14] was 0.228 (inactive); in [20] it was -0.135.

`COc1ccc(C#Cc2ccc3c(c2)[C@]2(C(=O)N3)[C@H](c3ccccc3OCCO)N3[C@H](c4ccccc4)[C@H](c4ccccc4)OC(=O)[C@H]3[C@@H]2C(=O)NC[C@H](O)c2ccccc2)cc1`: the z-score in test [1] is -1.22; in test [2], 0.449; in test [3] it was -1.88; in test [4], -2.85; in [5], -4.12; in test [6], -1.21. The z-score in test [7] was 3.95 (inactive); in test [8], -0.957; in [9], -1.66; in test [10] it was -1.01 (inactive); in test [11] it was 0.328; in [12], 2.05 (inactive). In addition, the z-score in test [13] is -2.59 (inactive); in test [15] it was 1.08 (inactive); in test [16], 2.25 (inactive); in test [17], 0.158 (inactive); in [18], -0.438 (inactive); in [19], -3.95. For the same compound, the composite z-score in [14] is -17.2 (active); in test [20], 0.0655.

Turning to `CC(C)(C)OC(=O)CC[C@]1(C(=O)N2CCOCC2)COC(c2ccc(OCCCO)cc2)=N1`, the z-score in [1] was 0.204; in test [2], -0.492; in [3], 1.26; in [4], 0.571; in [5] it was -0.785; in [6], 2.31. Besides, the z-score in test [7] is -0.305 (inactive); in test [8] it was -0.44; in [9], -0.143; in test [10] it was 0.216 (inactive); in test [11], 0.329; in test [12] it was -0.444 (inactive). In addition, the z-score was 0.475 (inactive) in test [13]; 0.149 (inactive) in test [15]; 0.568 (inactive) in test [16]; 1.21 (inactive) in test [17]; 1.37 (inactive) in test [18]; 0.227 in test [19]. Besides, the composite z-score is -0.0274 (inactive) in [14] and 0.0996 in test [20].

For `CCCCCCCCCCC(O)C1C=CC2C(=O)N(C)C(=O)C2N1Nc1ccccc1` (stereo not given), the z-score in [1] was -2.46; in test [2] it was -1.27; in [3], -1.38; in test [4], -3.85; in test [5], -4.07; in test [6], -1.18. Besides, the z-score in [7] is -0.92 (inactive); in test [8] it was -0.744; in test [9], 0.0317; in [10] it was -0.545 (inactive); in test [11] it was -1.83; in test [12] it was 0.27 (inactive). For the same compound, the z-score in [13] was -1.49 (inactive); in [15], 1.58 (inactive); in test [16], 1.35 (inactive); in test [17], -0.483 (inactive); in [18] it was -0.54 (inactive); in [19] it was -1.33. Besides, the composite z-score in test [14] is -0.205 (inactive); in test [20], 0.192.

`CCOC(=O)C[C@H]1[C@H](OC(=O)c2ccccc2-c2ccccc2)[C@@H](NC(=O)CC(C)C)c2cc(OCCCO)ccc2N1C(=O)c1ccccc1`: the z-score in test [1] is 0.682; in [2] it was 1.32; in [3], -0.177; in test [4], -0.271; in [5] it was 0.107; in test [6] it was 2.01. The z-score was 0.197 (inactive) in [7]; -0.986 in test [8]; -0.0327 in [9]; 1.65 (inactive) in [10]; 0.928 in [11]; -1.04 (inactive) in test [12]. Further, the z-score in [13] is 0.351 (inactive); in test [15], 0.13 (inactive); in [16], -0.71 (inactive); in [17], 1.51 (inactive); in [18], 0.973 (inactive); in test [19], -0.503. Moreover, the composite z-score in test [14] was -0.6 (inactive); in [20], 0.0412.

Take `COCCCNC(=O)[C@@]1(Cc2ccccc2I)c2ccccc2C(=O)N(Cc2ccccc2C(F)(F)F)[C@H]1c1ccc(CO)cc1`: the z-score was -0.369 in test [1]; -0.884 in [2]; -0.305 in test [3]; -1.14 in test [4]; -1.61 in test [5]; 0.405 in test [6]. The z-score in [7] is -1.19 (inactive); in [8], -0.578; in test [9], -0.553; in test [10], 1.77 (inactive); in test [11], 0.331; in [12], -0.088 (inactive). The z-score is 0.377 (inactive) in [13]; -0.963 (inactive) in [15]; 1.38 (inactive) in [16]; 0.309 (inactive) in test [17]; 0.324 (inactive) in test [18]; 0.426 in [19]. Further, the composite z-score is 0.543 (inactive) in [14] and -0.223 in [20].

With `COc1ccc([Si](C)(C)[C@@H]2[C@@H](CC(=O)N(CCO)Cc3ccccc3)O[C@]3(C(=O)N(Cc4cccc(I)c4)c4ccccc43)[C@H]2C)cc1`, the z-score was -1.09 in [1]; 1.05 in test [2]; -1.59 in [3]; -2.55 in test [4]; -4.25 in [5]; 0.198 in [6]. Further, the z-score in test [7] is 1.5 (inactive); in test [8] it was -1.2; in [9], -1.68; in test [10], -2.97 (inactive); in test [11], -2.2; in test [12], -0.142 (inactive). The z-score in test [13] was -3.25 (inactive); in [15] it was 1.51 (inactive); in test [16], 2.64 (inactive); in [17], -0.335 (inactive); in [18] it was -0.795 (inactive); in test [19], -2.96. Further, the composite z-score in test [14] was 0.704 (inactive); in [20] it was 0.236.

As to `[N-]=[N+]=NCc1ccccc1[C@H]1OC(c2ccc(OCCCO)cc2)=N[C@@]1(CCS(=O)(=O)c1ccccc1)C(=O)NCCN1CCOCC1`, the z-score in test [1] was 1.69; in test [2], -0.328; in test [3] it was 1.14; in test [4] it was -1.03; in test [5], 0.511; in test [6] it was 0.418. For the same compound, the z-score in test [7] is -0.221 (inactive); in test [8], -0.556; in [9] it was -0.801; in [10], 0.0651 (inactive); in test [11], -0.152; in test [12], 0.256 (inactive). Further, the z-score in test [13] is 0.285 (inactive); in test [15], 1.13 (inactive); in test [16], -0.199 (inactive); in test [17], -0.178 (inactive); in test [18], -0.35 (inactive); in [19], 0.548. For the same compound, the composite z-score in test [14] was 0.12 (inactive); in test [20], -0.115.

Values taken from PubChem BioAssay.
